# Measurements: PubChem BioAssay (NCATS)
# Records with an inconclusive call do not appear. A number with no mark means an inactive call. Calls follow the shape of the dose curve; as a rule, active = well fitted inhibition curve with a large enough effect; inconclusive = small, poorly fitted or top-dose-only effect; inactive = no such curve, though single readings can be large or run the other way.
# Biological target: Rap guanine nucleotide exchange factor 3 (Homo sapiens) (UniProt O95398)
# Test: Counterscreen qHTS for antagonist of cAMP-regulated guanine nucleotide exchange factor 3 (EPAC1) (AID 1645888); also: % of control where 0% means no effect
# Details: Rap1B-BODIPY-GDP nucleotide exchange, fluorescence; series mostly up to 154 µM; activity change, negative = inhibition: at the top concentration
# Description: Assay Provider (PI): Xiaodong Cheng Ph.D. The University of Texas Medical Branch, […], TX MLPCN Grant: NS066510 In multi-cellular eukaryotic organisms, the effects of cAMP are transduced by two ubiquitously-expressed intracellular cAMP receptors, the classic protein kinase A/cAMP-dependent protein kinase (PKA/cAPK) and the more recently discovered exchange protein directly activated by cAMP/cAMP-regulated guanine nucleotide exchange factor (EPAC/cAMP-GEF). Both PKA and EPAC are ubiquitously expressed in all tissues, and an increase in intracellular cAMP levels will lead to the activation of both PKA and EPAC. Therefore, careful dissections of the individual role and relative contribution of EPAC and PKA within the overall cAMP signaling in various model systems are critical for further elucidating the mechanism of cAMP signaling. To date no EPAC-specific antagonists and agonist, as well as isoform-specific agonists have been reported, and developing EPAC-specific pharmacological probes to determine the physiological functions that EPAC play in the overall cAMP-mediated signaling remains a major challenge within the research field. Furthermore, identified regulators of EPAC may lead to new mechanism-based therapeutic strategies specifically targeting the EPAC / cAMP-signaling components as EPAC has been implicated to play important roles in major human pathological conditions such as diabetes, heart disease, and cancer. This qHTS will be used to screen the Molecular Libraries Small Molecule Repository (MLSMR) as a concentration-titration series using the NCGC unique quantitative screening (qHTS) platform to find activators for EPAC1. In addition, this assay will also be used as a counterscreen for the EPAC2 qHTS. This fluorescent based assay is developed and validated for EPAC1 that measures exchange using EPAC effector Rap1 complex with BODIPY-GDP, a GDP analog with a tethered fluorophores. Activators are identified by monitoring the change in fluorescence signal as the exchanged free BODIPY-GDP has a reduced fluorescence compared to Rap1-bound BODIPY-GDP. Increase in signal (activation) is the desired outcome for the EPAC1 agonist while no activity in this assay is desired for the EPAC2 agonist counterscreen. Reference: [1] de Rooij, J., Zwartkruis, F. J., Verheijen, M. H., Cool, R. H., Nijman, S. M., Wittinghofer, A., and Bos, J.L. (1998) Nature 396, 474-477. Kawasaki, H., Springett, G. M., Mochizuki, N., Toki, S., Nakaya, M., Matsuda, M., Housman, D. E., and Graybiel, A. M. (1998) Science 282, 2275-2279.
# EPAC1 Counterscreen PROTOCOL TABLE SEQUENCE No. (e.g., 1, 2, 3, etc.); […] (e.g., Cells, Incubation, Reagent, etc.); VALUE and DESCRIPTION. 1. Reagent. 3 uL. [1x] 250 nM Rap1B-BODIPY-GDP, and 50 uM GDP. 2a. Compound. 23 nL. Control 6,572 uM cAMP (working concentration). 2b, 2c. Compound. 23 nL. Control activator and inhibitor; 234 - 30,000 uM cAMP and 16.4 - 10,000 uM. 2d. Compound. 46 nL. MLSMR follow-up library; 0.64 - 10,000 uM. 3. Time. 15 sec, 1000rpm. Centrifuge. 4. Time. 5 min. Incubation at room temperature. 5. Detector. Fluorescence. (Read 1), Ex/Em = 480 nm / 540 nm. 6. Time. 30 min. Incubation at room temperature. 7. Detector. Fluorescence. (Read 2), Ex/Em = 480 nm/ 540 nm. 8. Reagent. 1uL. Dispense either [4x] 10 uM cAMP or buffer. 9. Time. 15 sec, 1000 rpm. Centrifuge. 10. Time. 5 min. Incubation at room temperature. 11. Detector. Fluorescence. (Read 3), Ex/Em = 480 nm / 540 nm. 12. Time. 30 min. Incubation at room temperature. 13. Detector. Fluorescence. (Read 4), Ex/Em = 480 nm / 540 nm. NOTES (numbers refer to Sequence numbers above; values are from representative experiments) 1. Medium-binding black solid-bottom Greiner plates (789176-F). Dispense 3 uL of [1x] 250 nM Rap1B-BODIPY-GDP, and 50 uM GDP into columns 1 to 48. 2a. Control compound cAMP (6,572 uM, column 3, rows 1 to 32) single pin-transferred for a [final] of 50 uM. 2b. […]
# Chain of Rap guanine nucleotide exchange factor 3 (Homo sapiens) (O95398 whole entry, looked up): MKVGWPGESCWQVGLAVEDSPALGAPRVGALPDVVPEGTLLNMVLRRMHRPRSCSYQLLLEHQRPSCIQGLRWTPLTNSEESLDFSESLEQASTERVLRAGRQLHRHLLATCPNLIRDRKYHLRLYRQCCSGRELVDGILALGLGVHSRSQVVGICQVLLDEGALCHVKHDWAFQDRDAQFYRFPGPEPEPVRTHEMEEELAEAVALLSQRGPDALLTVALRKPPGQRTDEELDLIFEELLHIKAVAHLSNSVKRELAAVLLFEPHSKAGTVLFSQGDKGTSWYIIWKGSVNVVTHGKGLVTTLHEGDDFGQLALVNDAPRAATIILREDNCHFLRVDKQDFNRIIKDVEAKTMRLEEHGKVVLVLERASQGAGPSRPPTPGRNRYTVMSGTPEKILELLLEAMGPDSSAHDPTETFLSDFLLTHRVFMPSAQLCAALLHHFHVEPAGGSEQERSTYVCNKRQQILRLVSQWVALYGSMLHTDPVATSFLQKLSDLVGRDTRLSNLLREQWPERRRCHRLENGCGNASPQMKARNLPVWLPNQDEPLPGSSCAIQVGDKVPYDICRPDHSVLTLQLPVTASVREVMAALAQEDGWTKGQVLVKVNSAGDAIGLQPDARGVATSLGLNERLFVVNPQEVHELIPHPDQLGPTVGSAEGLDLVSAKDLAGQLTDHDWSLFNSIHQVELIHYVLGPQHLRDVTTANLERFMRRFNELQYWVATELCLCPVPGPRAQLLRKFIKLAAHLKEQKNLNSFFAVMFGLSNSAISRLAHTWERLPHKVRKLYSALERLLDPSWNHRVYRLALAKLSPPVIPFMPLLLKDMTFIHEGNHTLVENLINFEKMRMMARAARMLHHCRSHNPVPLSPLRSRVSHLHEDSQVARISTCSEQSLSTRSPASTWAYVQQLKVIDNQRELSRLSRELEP
row,SMILES,"activity change, negative = inhibition"
1,COc1ccc(C(=O)/C=C/c2ccc(N(C)C)cc2)c(OC)c1,81.1%
2,COc1ccc(/C=C/C(=O)c2ccccc2)c(OC)c1,-16.1% [at 30.8 µM]
3,Oc1ccccc1CNc1ccc(OC(F)(F)F)cc1,-29.4%
4,O=C(OCC1OC(n2ncc(=O)[nH]c2=O)C(OC(=O)c2ccccc2)C1OC(=O)c1ccccc1)c1ccccc1 (stereo not given),-8.49% [at 30.8 µM]
5,NC1=C(Cl)C(=O)c2ccc(S(N)(=O)=O)cc2C1=O,4.17%
6,CCOc1cc(/C=C(/C#N)c2ccc(Cl)cc2)cc(Cl)c1OCC(=O)O,-8.72% [at 30.8 µM]
7,Oc1ccc(/C=N/Nc2ncnc3nc[nH]c23)cc1,4.9% [at 30.8 µM]
8,CC(=O)Nc1ccc(NC(=S)NC(=O)/C=C/c2ccco2)cc1,17.7%
9,COc1ccccc1C(=O)Nc1ccccc1C(=O)N1C(C)CCCC1C (stereo not given),3.19%
10,Cc1ccccc1OCC(=O)Nc1ccc(C(=O)OCc2cc(=O)n3c(C)csc3n2)cc1,17.2%
11,N#Cc1c(N2CCCCC2)nc(N)c2c(N)nc(SCC(=O)O)cc12,35.9% [at 30.8 µM]
12,Cc1cc(C)cc(OCCSc2nc(-c3ccc(C(C)(C)C)cc3)nc3cc(=O)[nH]n23)c1,24.6%
13,Cc1ccc(SCc2cc(=O)c3c(=O)n(-c4ccccc4)[nH]c3[nH]2)cc1,15%
14,CCOc1cccc(CNc2ccc(O)cc2)c1OCc1ccc(Cl)cc1,-11.8%
15,O=C(c1sc2cc(F)ccc2c1Cl)N1CCN(c2ccccc2)CC1,14.5%
16,O=c1oc2cc(O)ccc2cc1-c1nnc(Nc2ccccc2F)s1,196%
17,CC1=CC(C)(C)N(C(=O)c2ccc(F)cc2)c2cc3c(cc21)OCO3,-28.2%
18,O=C1Cc2ccccc2C(=O)N1,11.4%
19,O=S(=O)(Nc1ccc(Cl)cc1NS(=O)(=O)c1ccccc1)c1ccccc1,-27.8% [at 30.8 µM]
20,CC1=NCCN1S(=O)(=O)c1c(C(C)C)cc(C(C)C)cc1C(C)C,-0.295%

row,SMILES,"activity change, negative = inhibition"
1,COc1ccc(C=C(C(C)=O)C(=O)c2ccccc2)cc1,-5.04%
2,CCN(CC)C(=O)CSc1nnc(-c2cccs2)n1Cc1ccco1,5.58%
3,CCOC(=O)c1ccc(NC(=O)c2c(N)n(Cc3ccccc3)c(=O)[nH]c2=O)cc1,16.5%
4,O=C(O)c1ccccc1NS(=O)(=O)c1ccc(NN=Cc2cccc(Cl)c2)c([N+](=O)[O-])c1,27.4%
5,CC1=NN(c2ccc(C)c(C)c2)C(=O)C1C(c1cccc(O)c1)C1C(=O)N(c2ccc(C)c(C)c2)N=C1C (stereo not given),19.9% [at 30.8 µM]
6,CC(=O)c1ccc(NC(=O)c2ccc3c(c2)C(=O)N(c2ccccn2)C3=O)cc1,-10.9%
7,CCC(COC)Oc1cc(NCc2ccccc2)c2ncn(C(C)C)c2c1 (stereo not given),15.2%
8,O=C(O)C(Cc1c[nH]c2ccccc12)NS(=O)(=O)c1ccc2ccccc2c1 (stereo not given),3.28%
9,O=C(O)CN1C(=O)/C(=C\c2cc(Br)ccc2OCc2ccccc2Cl)SC1=S,1.48%
10,COC(=O)c1ccc2nc(-c3ccc(Cl)cc3)c(Cc3ccccc3OC)n2c1,12.9%
11,Cc1onc(-c2c(Cl)cccc2Cl)c1COC(=O)c1ccc(Cl)cc1,9.34%
12,CCOC(=O)C1=CN(Cc2cccc(F)c2)S(=O)(=O)NC1c1ccc(Br)cc1F (stereo not given),-12.1%
13,Cc1ccc(NC(=O)N2CC3CCCN3c3ccccc32)cc1Cl (stereo not given),34.7%
14,CCCN1CCN(c2ncnc3sc(C(=O)Nc4ccc(OC(F)(F)F)cc4)c(C)c23)CC1,-4.96%
15,CCOP(=O)(OCC)C(Cc1ccccc1)N=C(c1ccccc1)c1ccccc1 (stereo not given),3.36% [at 30.8 µM]
16,Nc1ccc2ccc(O)cc2c1,-3.65% [at 30.8 µM]
17,O=C(Nc1cccc(S(=O)(=O)NCc2ccco2)c1)c1cc(-c2ccccc2)nc2ccccc12,-17.7%
18,CC(/C=C1\SC(=S)N(c2ccc(C(=O)O)cc2)C1=O)=C\c1ccccc1,1.04% [at 30.8 µM]
19,CC(Oc1ccc(Cl)cc1Cl)C(=O)NC1=NN(c2ccccc2)C(=O)C1 (stereo not given),1.52%
20,Cc1cccc(C)c1Nc1c(-c2ccc(Cl)s2)nc2ncccn12,-6.74%
